Screening results: PubChem, The Scripps Research Institute Molecular Screening Center
ssDAF12 agonist = activates DAF-12 receptor from parasite S. stercoralis; HEK293 ssDAF-12/GRIP1 lit1-tk-luc reporter, luminescence; % of 3 µM dafachronic acid response; activation, % at 6.8 µM; 1% of 370,000 active; AID 652126;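 active means activation above the mean over all tested compounds plus 3 SD, cut at about 0.9% in these data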;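 further: 0% = DMSO-only wells and 100% = 3 µM delta7-dafachronic acid wells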
DAX1 inh-1 = NR0B1 (DAX1) inhibition; HEK293 Gal4-DAX1 luciferase reporter, luminescence; inhibition, % at 6.75 µM; 0.99% of 340,000 active; AID 504766;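 active means inhibition above the mean over all tested compounds plus 3 SD, cut at about 4.2% in these data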;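 further: 0% = DAX1-transfected cells with DMSO and 100% = empty-vector control cells with DMSO; inhibition shows as a rise in luminescence from relieved DAX1 repression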
hgDAF-12 ag = activates the H. glycines DAF-12 receptor ligand-binding domain; HEK293 GAL4-hgDAF12 UAS-luciferase reporter, agonist luminescence; normalized to butyrate control; activation, % at 6.8 µM; 1.8% of 370,000 active; AID 687014;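 active means activation above a cutoff set at the mean of all screened compounds plus 3 SD, cut at about 10% in these data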;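 further: 0% = DMSO wells and 100% = sodium butyrate wells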
DAX1 inh-2 = blocks DAX1 repression of SF-1 activated StAR promoter. HEK293T StAR-luciferase reporter, SF-1/DAX-1 repression relief. inhibition, % at 6.8 µM. 1.1% of 370,000 active;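 active means inhibition above the mean over all tested compounds plus 3 SD, cut at about 3.6% in these data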;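 further: 0% = DAX-1 cells with DMSO and 100% = cells lacking DAX-1 with DMSO; higher inhibition means more luminescence from relief of DAX-1 repression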
hcDAF12 agonist = activates DAF-12 receptor from parasite H. contortus. HEK293 hcDAF-12 lit1-tk-luc reporter, luminescence; 0% DMSO, 100% Δ7-dafachronic acid. activation, % at 6.8 µM. 1.4% of 370,000 active;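 active means activation above the mean of all tested compounds plus 3 SD, cut at about 5.5% in these data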;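 further: 100% = response to 3 µM Δ7-dafachronic acid high control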
DAX1 conf = NR0B1 (human) inhibition, confirmation; HEK293T StAR-promoter luciferase reporter, SF-1/DAX-1 repression; inhibition, % at 6.8 µM; 87% of 2,400 active; AID 652134; shares compounds with DAX1 inh-2;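 active means inhibition above the average of every tested compound plus 3 SD, cut at about 3.8% in these data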;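 further: 0% = DAX-1 cells with DMSO and 100% = no DAX-1 control cells with DMSO; active compounds raise luminescence by relieving repression of the StAR reporter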
SF1 mutant ctr = nonselective inhibitor or artifact in SF-1 mutant DAX1 counter-screen | HEK293 StAR-luciferase, SF-1 AF2 mutant, luminescence | AID 652136 | shares compounds with DAX1 inh-2 | 78% of 2,400 active | inhibition, % at 6.8 µM;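 active means inhibition above the mean of all tested compounds plus 3 SD, cut at about 3% in these data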;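 further: 0% = DAX-1 transfected cells with DMSO and 100% = cells without DAX-1 with DMSO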
LXRb hcDAF ctr = LXR-beta agonism as hcDAF-12 counter-screen; shares compounds with hcDAF12 agonist; HEK293 Gal4-LXR tk-luc reporter, luminescence, 24 h; normalized: DMSO 0%, positive control 100%; activation, % at 6.8 µM; 3,400 tested, under 10 active; AID 743027;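 active means mean percent activation of the reporter above a cutoff set as the average over tested compounds plus their standard deviation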
Target sequence (P55055 whole entry, looked up, the tested form may be a part): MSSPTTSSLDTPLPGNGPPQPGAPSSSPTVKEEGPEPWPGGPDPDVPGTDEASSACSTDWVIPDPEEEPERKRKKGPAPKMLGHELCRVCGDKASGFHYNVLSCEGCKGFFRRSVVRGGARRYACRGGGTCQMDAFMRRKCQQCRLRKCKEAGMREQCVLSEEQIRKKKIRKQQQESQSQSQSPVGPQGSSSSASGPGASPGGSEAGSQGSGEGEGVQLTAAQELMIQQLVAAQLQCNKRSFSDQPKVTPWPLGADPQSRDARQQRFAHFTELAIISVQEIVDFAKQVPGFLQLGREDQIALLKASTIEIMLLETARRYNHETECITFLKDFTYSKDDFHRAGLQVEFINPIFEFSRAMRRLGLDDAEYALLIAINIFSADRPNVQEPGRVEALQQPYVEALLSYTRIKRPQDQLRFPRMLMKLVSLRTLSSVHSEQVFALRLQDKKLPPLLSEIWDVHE
hcDAF12 ag = confirmation of H. contortus DAF-12 agonists | 61% of 3,400 active | activation, % at 6.8 µM | shares compounds with hcDAF12 agonist | HEK293 hcDAF-12 lit1-tk-luc reporter, luminescence; % of Δ7-dafachronic acid response;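 active means mean activation across triplicate tests above the threshold derived from the earlier primary screen, cut at about 5.5% in these data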;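 further: 0% = DMSO only wells and 100% = 3 µM Δ7-dafachronic acid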
hgDAF12 ag = confirmation of H. glycines DAF-12 agonists | shares compounds with hgDAF-12 ag | HEK293 GAL4-hgDAF12 luciferase reporter, agonist mode; percent of butyrate response | 80% of 3,300 active | activation, % at 6.8 µM;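 active means mean activation over triplicate wells above the hit cutoff derived from the earlier primary screen, cut at about 11% in these data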;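 further: 0% = DMSO low control and 100% = 2 mM sodium butyrate high control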
LXR ag 2 = activates human LXR-beta, counter-screen for DAF-12 agonists. shares compounds with hgDAF-12 ag. HEK293 Gal4-LXR luciferase reporter, 24 h. activation, % at 6.8 µM. 3,300 tested, under 10 active;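 active means mean activation of the triplicate above a set limit carried over from the primary screen, none filed active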
Active calls of the source: *; . = no result shown. Compounds with a hit are over-represented: about 4.1% of the library has one in this group of screens.

SMILES	ssDAF12 agonist	DAX1 inh-1	hgDAF-12 ag	DAX1 inh-2	hcDAF12 agonist	DAX1 conf	SF1 mutant ctr	LXRb hcDAF ctr	hcDAF12 ag	hgDAF12 ag	LXR ag 2
Cn1cccc1C(=O)C(=O)Nc1ccc(F)c(F)c1	1.8*	4	15*	4.9*	5	9.1*	7.7*	.	.	16*	1
O/N=C/c1ccn(-c2ccc(Br)cc2)c1	0	4.5*	14*	5.6*	1	5.9*	3	.	.	10	0
COc1ccc(-c2cc(=O)c3ccc(O)cc3o2)cc1	-1	3	16*	7.8*	3	10*	5.7*	.	.	14*	1
CCc1cccc2c(C(=O)CN3C(=O)NC(C)(c4cccc5ccccc45)C3=O)c[nH]c12 (stereo not given)	-1	-1	-4	-1	2	.	.	.	.	.	.
CCc1nc(C)ccc1OCC(=O)N1CCc2c([nH]c3ccccc23)C1c1ccccn1 (stereo not given)	-1	-1	-2	-1	0	.	.	.	.	.	.
O=C(Nc1ccccc1O)c1ccc(NC(=O)C2CC2)cc1	1	9.5*	62*	42*	9.8*	46*	22*	2	7.9*	69*	1
COc1ccc(/C=C/C(=O)Nc2ccccc2C(=O)O)cc1	0	-2	14*	5.2*	6.2*	7.9*	3	.	.	11*	1
O=C(NC1CCCCC1)N1CCC(n2c(=O)[nH]c3ccccc32)CC1	-1	2	0	-1	-2	.	.	.	.	.	.
COc1ccc2c(=O)c(-c3ccccc3)coc2c1	0	2	21*	6.2*	6.8*	12*	8.2*	1	5	17*	1
O=C(CCCc1ccccn1)c1cccc2ccccc12	1.1*	2	15*	5.6*	12*	13*	5.7*	1	9.6*	15*	1
O=C(Nc1ncccc1O)c1ccc2c(c1)OCCO2	1.3*	8.1*	60*	33*	7.2*	42*	22*	2	4	57*	1
Nc1nc2c(ncn2[C@@H]2O[C@H](C(=O)N[C@@H](Cc3ccccc3)C(=O)NCc3ccc4c(c3)OCO4)[C@@H](O)[C@H]2O)c(=O)[nH]1	-1	.	-5	-1	0	.	.	.	.	.	.
C(=C\c1nc(-c2ccccc2)no1)/c1ccccc1	0	3	17*	5.9*	5.8*	17*	6.7*	.	.	23*	1
CC(C)(C)c1cc(NC(=O)c2ccco2)no1	1.0*	1	14*	13*	14*	12*	7.0*	1	6.2*	15*	1
Cc1cc(C)c2sc(NC(=O)C3=COCCO3)nc2c1	0	2	21*	14*	10*	9.5*	4.3*	1	5	17*	1
COc1ccc(-c2cn3c4c(sc3n2)CCCC4)cc1	1.3*	-1	13*	5.1*	17*	12*	7.9*	2	20*	.	.
COc1cccc(NC(=O)c2ccccc2)c1	-1	0	8	2	2	.	.	.	.	.	.
COc1ccc(/C=N/NC(=O)CN2CCCC2)cc1	-1	1	4	1	0	.	.	.	.	.	.
COC(=O)/C(=C/c1c[nH]c2ccccc12)[N+](=O)[O-]	0	0	-1	0	3	.	.	.	.	.	.
COCCCNC(=O)CC1C[C@H](C(=O)N2CCCCC2)[C@@]2(C)c3[nH]c4ccc(OC)cc4c3CCN2C1=O (stereo not given in full)	-1	-1	1	0	-1	.	.	.	.	.	.
